Hits are enriched below; roughly 6% of the tested compounds scored in any of these assays.
D3 antag: blocks the human D3 dopamine receptor; D3R cells, DiscoveRx beta-arrestin luminescence, antagonist mode; hits give low values; max response, negative = inhibition, %; actives 2.5% (n = 360,000); in the data active = max response below about -50%; inconclusive = no clear call, values can overlap the other calls; note: % is set by controls: 0 for no effect and ±100 for the full control effect
Target sequence (P35462 whole entry, looked up): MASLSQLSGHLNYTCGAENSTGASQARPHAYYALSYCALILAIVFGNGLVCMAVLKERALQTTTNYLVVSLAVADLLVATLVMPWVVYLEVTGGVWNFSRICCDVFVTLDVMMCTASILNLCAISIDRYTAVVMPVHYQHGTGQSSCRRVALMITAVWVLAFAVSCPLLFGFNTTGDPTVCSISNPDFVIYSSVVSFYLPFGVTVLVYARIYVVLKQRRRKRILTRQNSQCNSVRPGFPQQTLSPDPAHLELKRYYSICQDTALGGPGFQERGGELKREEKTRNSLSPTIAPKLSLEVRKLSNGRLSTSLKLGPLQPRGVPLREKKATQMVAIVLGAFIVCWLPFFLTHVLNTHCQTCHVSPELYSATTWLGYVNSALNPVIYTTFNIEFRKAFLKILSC
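Cells expressing the human receptor were seeded at 1500 cells/well, incubated overnight at 37 degrees C in 5% CO2, then exposed to library compounds with dopamine controls for 90 minutes at 37 degrees C before luminescent detection.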
D3 ag: agonists of human D3 dopamine receptor; actives 0.58% (n = 410,000); max activation, %; D3R DiscoveRx beta-arrestin cells, luminescence, 90 min; AID 652048; in the data active = max activation above about 30%; note: 0% is about no effect
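Agonist-mode cell screen: cells plated at 1500/well and incubated overnight at 37 °C, then exposed to library compounds for 90 min at 37 °C. Detection reagent was added for 30–60 min at room temperature, and luminescence was read.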
D1 antagonist: antagonists of human D1 dopamine receptor; P21728; HEK293 TREx D1 cells, calcium flux, dopamine EC80; hits give low values; activity change, negative = inhibition, % at 10 µM; actives 3.2% (n = 360,000); AID 504652; in the data active = activity change below about -30%; note: % is set by controls: 0 for no effect and ±100 for the full control effect
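HEK293 T-REx cells expressing inducible, force-coupled D1 receptor; no-wash Ca dye, 30–90 min RT. Cmpd → 180 s read at 1 Hz → EC80 DA → 180 s read.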
D1 PAM: enhances dopamine response at the human D1 receptor; P21728; HEK293 TREx D1 cells, calcium flux, dopamine EC20 potentiation; potentiation, % at 10 µM; actives 0.036% (n = 360,000); in the data active = potentiation above about 30%; note: 0% is about no effect
D1 ag: agonists of human D1 dopamine receptor | activation, % at 2 µM | P21728 | HEK293 T-REx D1 cells, calcium flux, agonist mode | actives 1% (n = 360,000) | AID 504660; in the data active = activation above about 30%; note: 0% is about no effect
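Tetracycline-induced HEK293 TREx D1 cells, force-coupled to calcium signalling, were dye-loaded with a no-wash calcium kit. Compound was pin-added after a 10 s baseline. Fluorescence was read kinetically at 1 cycle/s for 180 s, with calcium rises flagged as agonism.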
Active calls of the source: *; ? = inconclusive; · = no result given; ! = not confirmed by another sample.

SMILES	D3 antag	D3 ag	D1 antagonist	D1 PAM	D1 ag
O=C1NC[C@@H](CCCCN2CCN(CCC3CCCCC3)C(=O)C2=O)N(CCC2CCCCC2)C1=O	23	3	·	·	·
COc1ccc(C=O)cc1Cn1cnc2c(cnn2C)c1=O	8	2	-36*	1	1
N#Cc1ccccc1Cn1cc(/C=N/Nc2ccc([N+](=O)[O-])cn2)c2ccccc21	-52*	-10	7	2	8
Cc1ccc(-c2nc3ncccc3o2)cc1NC(=O)COc1ccc(C(C)C)cc1	·	20	14	2	7
COc1ccc(CCNC(=O)CCc2c(C)nc3c(c(C)nn3-c3ccc(C)c(C)c3)c2C)cc1OC	·	1	33	-1	3
COC(=O)c1ccc2c(=O)n(NC(C)=O)c(=S)[nH]c2c1	11	-15	-13	10	1
O=C(NCCc1cccc(Cl)c1)c1cccc([N+](=O)[O-])c1	-12	-2	-42*	-4	4
c1ccc(C2OC3c4cccc5cccc(c45)C3N2c2ccccc2)cc1 (stereo unspecified)	-59*	-5	4	1	3
O=C(c1cc([N+](=O)[O-])ccc1N1CCOCC1)N1CCOCC1	4	2	-42*	2	1
CCC(CC)c1nnc(NC(=O)Oc2ccccc2)s1	-69*	-3	-5	-3	8
CN(C)S(=O)(=O)Oc1ccc(C(=O)Nc2cccc(C(F)(F)F)c2)cc1	-6	1	-30	-1	10
CC(=O)C1=C(O)C(=O)N(Cc2cccnc2)C1c1ccc(Cl)cc1 (stereo unspecified)	-50*	35*	0	-2	2
COCCNC(=O)C1(C)CCCN(C(=O)c2c(-c3ccccc3)noc2C)C1 (stereo unspecified)	0	-6	·	·	·
CC(CCN1CCC(CN2C(=S)NCC2Cc2ccccc2)CC1)c1ccccc1 (stereo unspecified)	-63*	-41	·	·	·
Oc1ccc(C[C@H]2CNCCN2CCC23CC4CC(CC(C4)C2)C3)cc1	-16	-20	1	1	24
CCNCCC(=O)N1c2ccccc2Sc2ccc(C(F)(F)F)cc21	-70*	-11	-2	-4	12
O=c1c2cc3c(cc2n(Cc2cccc(Cl)c2)c(=O)n1Cc1nc(-c2ccccc2)no1)OCO3	·	8	-52*	-3	3
O=C(Oc1ccc(O)cc1)C12CC3CC(CC(C3)C1)C2	0	-1	-8	21	41*
COc1ccc(NC(=S)N(CCCN2CCCC(C)C2)Cc2cccs2)cc1 (stereo unspecified)	-82*	-21	-11	-3	2
Cc1ccc(C(O)c2ncc(-c3ccc4ccccc4c3)[nH]2)cc1 (stereo unspecified)	0	-15	·	·	·
NC(=O)c1c(N)[nH]c(C(=O)c2ccccc2)c1-c1ccccc1Br	-52*	-6	·	·	·
Cc1ccc(OCCNc2ccc(C(F)(F)F)cc2[N+](=O)[O-])cc1	2	5	0	-2	12
COC(=O)c1ccc(CN2CCCC(CO)(Cc3ccc(F)cc3F)C2)cc1 (stereo unspecified)	-96*	-18	25	-9	-3
CC(=O)c1ccc(N2CCN(C(=O)c3nn(Cc4ccccc4)c(=O)c4ccccc34)CC2)cc1	0	14	-45*	-7	3
COc1ccccc1NC(=O)CCN1C(=O)C2C3CCC(C3)C2C1=O (stereo unspecified)	17	15	-78*	-6	1
SMILES	D3 antag	D3 ag	D1 antagonist	D1 PAM	D1 ag
Cc1cc(C(=O)N2CCC2(C)C(=O)NCc2cccc3ccccc23)nn1C (stereo unspecified)	1	-2	·	·	·
O=C(COc1ccc(Cl)cc1)NCCc1csc(-c2ccc(F)cc2)n1	·	-8	-19	-3	5
O=C(CC1N=C2c3ccccc3N=C(SCc3cccc(F)c3)N2C1=O)NCc1ccc2c(c1)OCO2 (stereo unspecified)	·	-24	-4	-2	3
CC(C)(C)NC(=O)C1CCC(CNS(=O)(=O)c2cccc3nsnc23)CC1 (stereo unspecified)	4	2	30	-8	10
CC(=O)C1=C(O)C(=O)N(Cc2cccnc2)C1c1ccc(C)cc1 (stereo unspecified)	·	·	-10	-6	1
Cn1c2c(c(=O)n(C)c1=O)C(C(F)(F)F)(C(F)(F)F)N=C(c1ccccc1Cl)N2	30	-3	·	-2	7
COc1ccc(NC(=O)COC(=O)CNC(=O)c2cccs2)cc1Cl	9	7	-34*	·	0
CCN1CCN(c2ncc(C(=O)N3CCCc4ccccc43)c3ccccc23)CC1	-69*	4	-29	2	6
O=C(NCc1nnc(-c2nc3ccccc3[nH]2)o1)C1CCCCC1	·	·	0	-3	0
COc1ccc(C#Cc2ccc3c(c2)O[C@H](CN(C)S(=O)(=O)c2ccccc2F)[C@H](C)CN([C@H](C)CO)S3(=O)=O)cc1	71	7	·	·	·
CN(CC1COc2ccccc2O1)C(=O)CCNS(=O)(=O)c1ccc(F)c(Cl)c1 (stereo unspecified)	20	2	·	·	·
Cc1ccccc1NC(=O)C1CCC(CNS(=O)(=O)c2ccc3c(c2)C(C)(C)C(=O)N3C)CC1 (stereo unspecified)	·	-6	1	-3	4
COc1ccc(-n2ccn(Cc3ccc(C)cc3)c(=O)c2=O)cc1OC	·	1	-1	0	-1
O=C(CCSc1ccccc1)Nc1ccc(OCc2ccccc2)cc1	-25	3	-30*	-10	5
CNc1cc(C)nc(N2CCOCC2)n1	13	3	-1	1	2
O=C(COC(=O)CSc1ccc([N+](=O)[O-])cc1)NCc1cccs1	-11	-1	-55*	-5	7
O=C(Nc1ccc(-c2noc(COc3ccccc3Cl)n2)cc1)c1ccco1	17	3	-22	-1	5
CN1CCN(c2nc3cc(C(F)(F)F)ccc3n3cccc23)CC1	-52*	-72	·	·	·
CC1Nc2ncnc(N3CCc4ccccc4C3)c2N(Cc2ccc(Br)cc2)C1=O (stereo unspecified)	-55*!	-17	2	-4	0
CC(C)(C)c1cc(C(=O)N/N=C/c2ccc(-c3ccccc3[N+](=O)[O-])o2)n[nH]1	?	-28	1	0	1
Oc1ccc(Br)cc1/C=N/N1CCCCC1	-12	-11	6	6	1
OCCC1CN(CCCc2ccccc2)CCN1Cc1ccccc1 (stereo unspecified)	-82*	-21	-6	3	5
Cc1ccc(N2C(=O)CSC2c2cccnc2)c(Cl)c1 (stereo unspecified)	-22	-9	-37*	-1	2
CCn1c(CCc2nc3ccccc3[nH]2)n[nH]c1=S	-8	4	-14	0	2
Cc1ccc(C)c(OCCC(=O)OCC(=O)NC(=O)NC2CCCC2)c1	10	-9	-36*	-5	6
COC(=O)c1ccc(CN2C(=O)NC(CC(C)C)C2=O)cc1 (stereo unspecified)	9	-1	-32*	2	7
